# The whole screen tested about 370,000 compounds, of which about 4,100 (1.1%) were called active. Only a selection was taken, and actives are over-represented in it overall. Values without a mark were called inactive.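 How the source made its calls: active means inhibition above the mean over all tested compounds plus 3 SD (cut at about 3.6% in these data); inactive means the rest.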
# Assay: DAX1 (NR0B1) inhibitors on StAR promoter, primary screen, cell-based, luminescence, SF-1 (NR5A1), full-length DAX-1 (AID 652010);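 further: 0% = DAX-1 cells with DMSO and 100% = cells lacking DAX-1 with DMSO; higher inhibition means more luminescence from relief of DAX-1 repression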
# Conditions: HEK293T StAR-luciferase reporter, SF-1/DAX-1 repression relief; at 6.8 µM; active compounds read high
row,Compound,inhibition
1,c1cncc(CNC2=NCCC2)c1,0.16%
2,COP(=O)(Sc1ccccc1)C(Cc1ccccc1)NC(=O)OCc1ccccc1 (stereo not given),-2.01%
3,Cc1cc(C)c2c(c1)NP(=S)(c1ccccc1)N2 (stereo not given),4.45% (active)
4,CC(=O)N1CN2CN(C(C)=O)CC(C(=O)c3ccc(Br)cc3)(C2)C1,0.07%
5,C[C@]12CCC3C(CC[C@H]4[C@H](O)[C@H](O)CC[C@]34C)C1CCC2=O (stereo not given in full),-0.89%
6,Cc1nc2nc(C)c(CCC(=O)N3CCC4(CC3)OCCO4)c(C)n2n1,0.57%
7,COc1ccc2c(c1)NP(=S)(c1ccccc1)N2 (stereo not given),6.3% (active)
8,Cc1ccccc1CCC[C@@H](CC1CCCCC1)CN(C)C(=O)Oc1ccccc1,-0.86%
9,CCOc1cccc(=NC2CCCCC2)c2c(C)[nH]c(C)c12,-0.76%
10,Cc1c(Oc2cc(NN3CCCCC3)c([N+](=O)[O-])cc2[N+](=O)[O-])cccc1[N+](=O)[O-],0.11%
